KCNK3 inh – human KCNK3 channel inhibitors, primary screen, CHO cells, FluxOR thallium flux, B-score; AID 602410, 2012; B-score at 10 µM; FluxOR fluorescence; hits give low values; Potassium channel subfamily K member 3 (Homo sapiens), O14649; hit rate 0.84% among 340,000;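 active = B-score under library mean minus 4 SD, starting fluorescence ratio at most library mean plus 5 SD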;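 note: more negative B-score means stronger inhibition of thallium flux through KCNK3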
Target sequence (O14649 whole entry, looked up): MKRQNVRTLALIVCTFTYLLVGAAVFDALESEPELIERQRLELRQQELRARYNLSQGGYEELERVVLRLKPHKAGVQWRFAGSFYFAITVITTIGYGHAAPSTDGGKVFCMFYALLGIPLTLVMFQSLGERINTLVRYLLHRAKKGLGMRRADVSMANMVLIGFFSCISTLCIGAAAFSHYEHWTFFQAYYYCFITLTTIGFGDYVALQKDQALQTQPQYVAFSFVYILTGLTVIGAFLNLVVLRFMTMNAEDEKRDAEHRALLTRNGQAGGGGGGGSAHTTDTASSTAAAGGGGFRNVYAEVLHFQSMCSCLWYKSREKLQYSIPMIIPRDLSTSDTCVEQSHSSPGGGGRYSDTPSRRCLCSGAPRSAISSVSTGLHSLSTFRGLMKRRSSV
Kir21 inh – inhibitors of mouse Kir2.1 inward-rectifier potassium channel | HEK293-Kir2.1, FluxOR thallium flux fluorescence; hits give low values | AID 1672, 2009 | B-score at 10 µM | Inward rectifier potassium channel 2 (Mus musculus), P35561 | hit rate 0.85% among 310,000;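 active = fluorescence ratio B-score at or below minus 3 SD of library scores, with starting-brightness B-score within 2 SD, cut at about -4.2 in these data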;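 note: channel flux triggered by added potassium and thallium sulfate stimulus; B-score of peak minus minimum fluorescence over baseline after thallium stimulus; more negative B-score means stronger Kir2.1 block with less thallium influx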
KCNK9 inh – KCNK9 potassium channel inhibitors, primary screen, HEK293 cells, thallium flux; Potassium channel subfamily K member 9 (Homo sapiens), Q9NPC2; FluxOR thallium flux fluorescence; hits give low values; B-score at 10 µM; hit rate 1.2% among 310,000; AID 488922, 2010;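 active = ratio B-score over 3 SD below the library mean, with starting fluorescence within 5 SD of its mean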;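 note: negative B-score means less thallium flux so channel inhibition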
ANO1 activ – TMEM16A chloride channel activators or potentiators, primary screen, cell-based, HTS; AID 623877, 2012; HEK293 TMEM16A/YFP-H148Q/I152L, iodide quench fluorescence; hits give low values; B-score at 10 µM; hit rate 0.3% among 340,000; Anoctamin-1 (Mus musculus), Q8BHY3;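 active = fluorescence-ratio B-score plate-corrected deviation score at least 3 library SD below zero, with starting fluorescence score within 5 deviations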;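 note: channel opened by trigger with iodide after compound preincubation; score built on the fluorescence ratio of max minus min over baseline; more negative score means more quench and so TMEM16A activation or potentiation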
TMEM16A inh – TMEM16A chloride channel inhibitors, primary screen, cell-based, HTS; AID 588511, 2011; HEK293 TMEM16A/YFP iodide influx fluorescence, ionomycin; normalized B-score (activity score, 25-100; higher = stronger inhibition) at 10 µM; hit rate 1.2% among 310,000; Anoctamin-1 (Mus musculus), Q8BHY3;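 active = ratio plate-corrected score three or more library SD toward inhibition, starting fluorescence score within five deviations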;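 note: score derived from kinetic fluorescence span divided by baseline fluorescence per well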
KCNK9 inh conf – KCNK9 potassium channel inhibitors, confirmation, HEK293 cells, thallium flux, duplicate | shares compounds with KCNK9 inh | FluxOR thallium flux fluorescence | inhibition, % at 10 µM | hit rate 43% among 4,900 | AID 492992, 2010;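 active = thallium signal inhibited by more than 5 SD of the compound-free buffer control wells, on both duplicate plates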;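 note: 0% = assay buffer control wells without compound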
Kir2-1 spec – mouse Kir2.1 channel inhibition, confirmation, selectivity assay for KCNK9 modulator project, cell-based, HEK293, thallium flux; shares compounds with KCNK9 inh; hit rate 4% among 4,900; Kir2.1 cells, FluxOR thallium flux fluorescence; inhibition, % at 10 µM;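 active = thallium signal drop more than 5 SD beyond the mean of the no-compound control wells, seen in both duplicate plates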;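 note: signal is fluorescence rise after thallium addition divided by baseline fluorescence; plate controls were assay buffer only for no effect and full block by chlorpromazine control for full effect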
HEK293 Tl ctr – thallium flux in non-induced HEK293 cells, confirmation, counter-screen for KCNK9 inhibitor project, cell-based, second counter screen, non-induced KCNK9-HEK293; shares compounds with KCNK9 inh; FluxOR thallium flux; inhibition, % at 10 µM; hit rate 40% among 4,900; AID 492997, 2010;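 active = thallium signal drop beyond 5 SD of the untreated control mean, on both duplicate plates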;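 note: plate controls were buffer only IC0 wells for no effect and SID17386958 at its maximal inhibitory level for full effect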
KCNK3 inh conf – retest of human KCNK3 channel inhibitors, confirmation, CHO cells, FluxOR thallium flux, triplicate; shares compounds with KCNK3 inh; hit rate 99% among 2,400; FluxOR fluorescence; 0% buffer, 100% carvedilol maximal block; AID 651638, 2012; ratio percent of control, % at 10 µM;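 active = ratio percent of control, averaged over triplicates, above buffer control mean plus 5 SD, cut at about 64% in these data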;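 note: ratio is the fluorescence rise from min to max over baseline after thallium stimulus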
KCNK3 uninduced – thallium flux inhibition in non-induced cells, primary screen, counter-screen for KCNK3 inhibitor project, cell-based, non-induced KCNK3 line, FluxOR thallium, triplicate; non-induced KCNK3 parental cells; hits give low values; thallium flux ratio (lower = more inhibition) at 10 µM; AID 651747, 2012; shares compounds with KCNK3 inh; hit rate 40% among 2,400;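 active = thallium flux ratio, averaged over three wells, more than 5 SD below the buffer control mean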;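 note: host cells are CHO cells without KCNK3 induction; ratio is peak minus trough fluorescence over baseline then normalized to buffer controls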
The depositor's hits bear a star. Rows were chosen to be rich in hits. Some 3.5% of all compounds tested hit in one or more screens of this group.

What do the screens show for `CCN(C(=O)CN1C(=O)COc2ccc(S(=O)(=O)N3CCCCCC3)cc21)c1cccc(C)c1`?
KCNK3 inh: -8.81*; Kir21 inh: -0.73; KCNK9 inh: -11.8*; ANO1 activ: inactive; TMEM16A inh: inactive; KCNK9 inh conf: 44.5%*; Kir2-1 spec: inactive; HEK293 Tl ctr: 24.5%*; KCNK3 inh conf: 120.3*; KCNK3 uninduced: inactive

Results for O=C(CSc1nccn1-c1ccccc1)N1CCc2ccccc21 ?
KCNK3 inh: inactive; Kir21 inh: -3.2; KCNK9 inh: inactive; ANO1 activ: inactive; TMEM16A inh: inactive

Results for C=CC(=O)NCCCc1cc(C(C)(C)C)c(O)c(C(C)(C)C)c1 ?
KCNK3 inh: inactive; Kir21 inh: -1.98; KCNK9 inh: inactive; ANO1 activ: inactive; TMEM16A inh: inactive; KCNK9 inh conf: inactive; Kir2-1 spec: inactive; HEK293 Tl ctr: inactive

Results for COc1ccc2nc3c(cc2c1)c(NC(=O)c1cccs1)nn3CC(C)C ?
KCNK3 inh: -9.84*; Kir21 inh: 0.98; KCNK9 inh: -8.96*; ANO1 activ: inactive; TMEM16A inh: inactive; KCNK9 inh conf: inactive; Kir2-1 spec: inactive; HEK293 Tl ctr: inactive; KCNK3 inh conf: 93.7*; KCNK3 uninduced: 0.148*

How did O=C1C=CCC(/C=C/c2ccccc2)O1 (stereo not drawn) do in these assays?
Kir21 inh: 0.1; KCNK9 inh: inactive; TMEM16A inh: inactive

What do the screens show for `CCN(c1ccccc1)c1nc(C#N)nc(N(CC)c2ccccc2)n1`?
KCNK3 inh: -11*; Kir21 inh: -2.11; KCNK9 inh: inactive; ANO1 activ: inactive; TMEM16A inh: 25*; KCNK9 inh conf: inactive; Kir2-1 spec: inactive; HEK293 Tl ctr: inactive; KCNK3 inh conf: 102.0*; KCNK3 uninduced: inactive

What do the screens show for `CCSc1nnc(CNC(=O)C23CC4CC(CC(C4)C2)C3)n1C1CCCCC1`?
KCNK3 inh: inactive; Kir21 inh: -1.58; KCNK9 inh: inactive; ANO1 activ: inactive; TMEM16A inh: inactive

How did Cc1ccc(C)c(Nc2cc(C)nc(-c3ccccc3O)n2)c1 do in these assays?
KCNK3 inh: -10.5*; Kir21 inh: -0.32; KCNK9 inh: -9.36*; ANO1 activ: inactive; TMEM16A inh: inactive; KCNK9 inh conf: 49.0%*; Kir2-1 spec: inactive; HEK293 Tl ctr: 40.0%*; KCNK3 inh conf: 125.3*; KCNK3 uninduced: 0.125*

Results for COc1ccc(NC(=O)c2sccc2SCc2cccc(C(F)(F)F)c2)cc1 ?
KCNK3 inh: -9.1*; Kir21 inh: -4.51*; KCNK9 inh: -16.2*; ANO1 activ: inactive; TMEM16A inh: inactive; KCNK9 inh conf: 54.5%*; Kir2-1 spec: 34.0%*; HEK293 Tl ctr: 40.5%*; KCNK3 inh conf: 118.0*; KCNK3 uninduced: inactive

Results for Cc1cc(=O)[nH]c(N/N=C/c2ccc(OC(=O)c3cccnc3)cc2)n1 ?
KCNK3 inh: inactive; Kir21 inh: 0.64; KCNK9 inh: inactive; ANO1 activ: inactive; TMEM16A inh: inactive

How did CN(Cc1ccccc1)C1CCCN(C(=O)c2ccc(Cl)s2)C1 (stereo not drawn) do in these assays?
KCNK3 inh: inactive; Kir21 inh: -0.14; KCNK9 inh: inactive; ANO1 activ: inactive; TMEM16A inh: inactive; KCNK9 inh conf: inactive; Kir2-1 spec: inactive; HEK293 Tl ctr: inactive

How did Cc1ccc(C)c(N2CCN(C(=O)c3cc(S(=O)(=O)N4CCOCC4)ccc3F)CC2)c1 do in these assays?
KCNK3 inh: inactive; Kir21 inh: 0.02; KCNK9 inh: inactive; ANO1 activ: inactive; TMEM16A inh: inactive; KCNK9 inh conf: inactive; Kir2-1 spec: inactive; HEK293 Tl ctr: inactive

What do the screens show for `Cn1nc(-c2ccccc2)c(-c2nc(-c3cccc(Cl)c3)no2)c1Cl`?
KCNK3 inh: -8.83*; Kir21 inh: -0.86; KCNK9 inh: -9.55*; ANO1 activ: inactive; TMEM16A inh: inactive; KCNK9 inh conf: 33.0%*; Kir2-1 spec: inactive; HEK293 Tl ctr: 29.5%*; KCNK3 inh conf: 103.0*; KCNK3 uninduced: inactive

What do the screens show for `COc1ccccc1Cn1c(-c2ccccc2OC)nc2ccccc21`?
KCNK3 inh: -9.12*; Kir21 inh: 0.98; KCNK9 inh: -11.3*; ANO1 activ: inactive; TMEM16A inh: inactive; KCNK9 inh conf: 25.5%*; Kir2-1 spec: inactive; HEK293 Tl ctr: 47.5%*; KCNK3 inh conf: 109.3*; KCNK3 uninduced: inactive

What do the screens show for `c1ccc(Nc2c(-c3ccco3)nc3ccccn23)cc1`?
KCNK3 inh: inactive; Kir21 inh: 1.63; KCNK9 inh: inactive; ANO1 activ: inactive; TMEM16A inh: inactive

Assay outcomes (PubChem BioAssay)
